# Assay results: ChEMBL document CHEMBL1961873, “Compounds: GSK PKIS; Assays: Nanosyn kinase panel” (2012)
# Legend:
# [1] = molecular target: Serine/threonine-protein kinase MARK2 (Homo sapiens) (UniProt Q7KZI7); settings: at 1 µM
# [2] = molecular target: PAS domain-containing serine/threonine-protein kinase (Homo sapiens) (UniProt Q96RG2); settings: at 0.1 µM
# [3] = molecular target: PAS domain-containing serine/threonine-protein kinase (Homo sapiens) (UniProt Q96RG2); settings: at 1 µM
# [4] = molecular target: Phosphorylase b kinase gamma catalytic chain, skeletal muscle/heart isoform (Homo sapiens) (UniProt Q16816); settings: at 0.1 µM
# [5] = molecular target: Phosphorylase b kinase gamma catalytic chain, skeletal muscle/heart isoform (Homo sapiens) (UniProt Q16816); settings: at 1 µM
# [6] = molecular target: T1, Phosphorylase b kinase gamma catalytic chain, liver/testis isoform (Homo sapiens) (UniProt P15735); settings: at 0.1 µM
# T1 sequence (whole entry): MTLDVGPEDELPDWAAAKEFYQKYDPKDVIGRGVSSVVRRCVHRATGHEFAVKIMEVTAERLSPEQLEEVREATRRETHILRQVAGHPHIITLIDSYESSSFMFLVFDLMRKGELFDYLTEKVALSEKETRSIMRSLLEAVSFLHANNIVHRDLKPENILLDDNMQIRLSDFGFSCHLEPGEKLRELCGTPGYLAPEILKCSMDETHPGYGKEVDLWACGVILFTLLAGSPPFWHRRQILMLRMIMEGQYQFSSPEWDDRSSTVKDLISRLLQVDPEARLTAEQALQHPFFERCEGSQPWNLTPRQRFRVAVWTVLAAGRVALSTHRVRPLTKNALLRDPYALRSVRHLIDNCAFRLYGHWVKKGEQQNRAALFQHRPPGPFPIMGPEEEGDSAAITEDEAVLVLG
# [7] = molecular target: T1, Phosphorylase b kinase gamma catalytic chain, liver/testis isoform (Homo sapiens); settings: at 1 µM
# [8] = molecular target: Serine/threonine-protein kinase pim-1 (Homo sapiens) (UniProt P11309); settings: at 0.1 µM
# [9] = molecular target: Serine/threonine-protein kinase pim-1 (Homo sapiens) (UniProt P11309); settings: at 1 µM
# [10] = molecular target: Serine/threonine-protein kinase pim-2 (Homo sapiens) (UniProt Q9P1W9); settings: at 0.1 µM
# [11] = molecular target: Serine/threonine-protein kinase pim-2 (Homo sapiens) (UniProt Q9P1W9); settings: at 1 µM
# [12] = molecular target: Serine/threonine-protein kinase pim-3 (Homo sapiens) (UniProt Q86V86); settings: at 0.1 µM
# [13] = molecular target: Serine/threonine-protein kinase pim-3 (Homo sapiens) (UniProt Q86V86); settings: at 1 µM
# [14] = molecular target: T2, MAP kinase-activated protein kinase 5 (Homo sapiens) (UniProt Q8IW41); settings: at 0.1 µM
# T2 sequence (whole entry): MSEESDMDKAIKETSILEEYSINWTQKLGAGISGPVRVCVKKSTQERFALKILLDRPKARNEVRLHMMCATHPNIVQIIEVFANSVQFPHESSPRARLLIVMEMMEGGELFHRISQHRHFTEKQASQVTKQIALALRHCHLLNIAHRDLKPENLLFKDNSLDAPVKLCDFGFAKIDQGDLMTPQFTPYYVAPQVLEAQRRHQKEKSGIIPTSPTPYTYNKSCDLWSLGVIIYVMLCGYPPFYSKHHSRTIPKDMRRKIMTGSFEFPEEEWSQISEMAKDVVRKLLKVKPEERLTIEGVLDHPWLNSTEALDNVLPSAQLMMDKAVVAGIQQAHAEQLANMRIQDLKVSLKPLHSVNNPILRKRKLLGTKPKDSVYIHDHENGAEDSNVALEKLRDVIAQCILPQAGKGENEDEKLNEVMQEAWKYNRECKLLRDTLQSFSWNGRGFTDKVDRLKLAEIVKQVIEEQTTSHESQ
# [15] = molecular target: T2, MAP kinase-activated protein kinase 5 (Homo sapiens); settings: at 1 µM
# [16] = molecular target: Serine/threonine-protein kinase SIK1 (Homo sapiens) (UniProt P57059); settings: at 0.1 µM
# [17] = molecular target: Serine/threonine-protein kinase SIK1 (Homo sapiens) (UniProt P57059); settings: at 1 µM
# [18] = molecular target: Serine/threonine-protein kinase SIK2 (Homo sapiens) (UniProt Q9H0K1); settings: at 0.1 µM
# [19] = molecular target: Serine/threonine-protein kinase SIK2 (Homo sapiens) (UniProt Q9H0K1); settings: at 1 µM
# [20] = molecular target: T3, Serine/threonine-protein kinase TBK1 (Homo sapiens) (UniProt Q9UHD2); settings: at 0.1 µM;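 note: values are the mean TBK1 inhibition, taken from the GSK PKIS screening data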
# T3 sequence (whole entry): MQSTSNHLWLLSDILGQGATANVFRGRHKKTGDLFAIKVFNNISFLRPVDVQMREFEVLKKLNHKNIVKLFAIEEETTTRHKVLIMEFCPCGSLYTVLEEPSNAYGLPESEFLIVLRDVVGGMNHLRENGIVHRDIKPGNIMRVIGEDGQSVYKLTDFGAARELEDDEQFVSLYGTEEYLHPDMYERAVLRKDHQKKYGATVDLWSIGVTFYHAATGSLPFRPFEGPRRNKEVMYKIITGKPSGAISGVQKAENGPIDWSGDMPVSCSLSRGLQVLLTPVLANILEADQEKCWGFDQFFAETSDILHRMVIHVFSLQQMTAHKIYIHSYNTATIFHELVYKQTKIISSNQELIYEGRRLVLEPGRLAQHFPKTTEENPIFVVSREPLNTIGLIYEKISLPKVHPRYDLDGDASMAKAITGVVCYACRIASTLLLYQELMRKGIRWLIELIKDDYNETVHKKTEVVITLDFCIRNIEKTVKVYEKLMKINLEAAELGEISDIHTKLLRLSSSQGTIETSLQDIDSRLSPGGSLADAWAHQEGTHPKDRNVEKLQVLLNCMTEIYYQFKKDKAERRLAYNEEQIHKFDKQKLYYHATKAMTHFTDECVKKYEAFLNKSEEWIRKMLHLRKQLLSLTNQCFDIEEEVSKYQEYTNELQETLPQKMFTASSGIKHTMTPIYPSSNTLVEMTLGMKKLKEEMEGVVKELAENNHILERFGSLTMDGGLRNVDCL
# Sequence of Phosphorylase b kinase gamma catalytic chain, skeletal muscle/heart isoform (Homo sapiens) (Q16816 whole entry, looked up, canonical isoform): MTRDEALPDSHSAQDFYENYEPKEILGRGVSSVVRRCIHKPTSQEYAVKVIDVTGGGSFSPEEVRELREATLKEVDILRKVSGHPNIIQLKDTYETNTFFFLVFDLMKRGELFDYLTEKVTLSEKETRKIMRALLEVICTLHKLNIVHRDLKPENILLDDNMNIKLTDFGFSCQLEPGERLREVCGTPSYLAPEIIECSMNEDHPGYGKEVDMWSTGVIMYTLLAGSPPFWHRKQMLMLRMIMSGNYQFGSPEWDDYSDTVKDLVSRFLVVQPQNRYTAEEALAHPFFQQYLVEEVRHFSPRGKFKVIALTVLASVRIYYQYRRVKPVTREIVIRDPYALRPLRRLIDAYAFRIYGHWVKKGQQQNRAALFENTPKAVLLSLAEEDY
# Sequence of Serine/threonine-protein kinase SIK1 (Homo sapiens) (P57059 whole entry): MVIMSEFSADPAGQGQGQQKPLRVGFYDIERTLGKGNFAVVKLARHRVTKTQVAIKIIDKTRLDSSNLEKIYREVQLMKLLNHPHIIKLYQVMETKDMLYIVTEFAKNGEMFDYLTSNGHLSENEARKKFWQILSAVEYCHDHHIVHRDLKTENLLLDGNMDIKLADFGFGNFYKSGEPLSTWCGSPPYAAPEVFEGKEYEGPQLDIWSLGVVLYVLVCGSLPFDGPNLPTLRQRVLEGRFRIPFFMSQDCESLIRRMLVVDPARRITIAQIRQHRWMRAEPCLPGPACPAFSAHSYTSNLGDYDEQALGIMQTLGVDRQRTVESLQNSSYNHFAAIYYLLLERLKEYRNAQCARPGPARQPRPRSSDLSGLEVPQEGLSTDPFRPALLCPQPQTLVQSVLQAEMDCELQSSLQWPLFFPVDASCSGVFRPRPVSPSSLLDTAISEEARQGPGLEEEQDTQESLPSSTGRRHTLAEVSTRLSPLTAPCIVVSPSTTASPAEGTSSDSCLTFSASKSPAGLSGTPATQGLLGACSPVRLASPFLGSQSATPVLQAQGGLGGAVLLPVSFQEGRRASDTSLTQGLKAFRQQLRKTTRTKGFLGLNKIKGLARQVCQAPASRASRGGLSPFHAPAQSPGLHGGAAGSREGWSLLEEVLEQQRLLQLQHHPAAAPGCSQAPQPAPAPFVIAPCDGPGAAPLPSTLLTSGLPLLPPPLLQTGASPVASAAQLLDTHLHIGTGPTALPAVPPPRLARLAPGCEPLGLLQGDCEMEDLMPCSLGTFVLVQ
# Sequence of Serine/threonine-protein kinase SIK2 (Homo sapiens) (Q9H0K1 whole entry, looked up): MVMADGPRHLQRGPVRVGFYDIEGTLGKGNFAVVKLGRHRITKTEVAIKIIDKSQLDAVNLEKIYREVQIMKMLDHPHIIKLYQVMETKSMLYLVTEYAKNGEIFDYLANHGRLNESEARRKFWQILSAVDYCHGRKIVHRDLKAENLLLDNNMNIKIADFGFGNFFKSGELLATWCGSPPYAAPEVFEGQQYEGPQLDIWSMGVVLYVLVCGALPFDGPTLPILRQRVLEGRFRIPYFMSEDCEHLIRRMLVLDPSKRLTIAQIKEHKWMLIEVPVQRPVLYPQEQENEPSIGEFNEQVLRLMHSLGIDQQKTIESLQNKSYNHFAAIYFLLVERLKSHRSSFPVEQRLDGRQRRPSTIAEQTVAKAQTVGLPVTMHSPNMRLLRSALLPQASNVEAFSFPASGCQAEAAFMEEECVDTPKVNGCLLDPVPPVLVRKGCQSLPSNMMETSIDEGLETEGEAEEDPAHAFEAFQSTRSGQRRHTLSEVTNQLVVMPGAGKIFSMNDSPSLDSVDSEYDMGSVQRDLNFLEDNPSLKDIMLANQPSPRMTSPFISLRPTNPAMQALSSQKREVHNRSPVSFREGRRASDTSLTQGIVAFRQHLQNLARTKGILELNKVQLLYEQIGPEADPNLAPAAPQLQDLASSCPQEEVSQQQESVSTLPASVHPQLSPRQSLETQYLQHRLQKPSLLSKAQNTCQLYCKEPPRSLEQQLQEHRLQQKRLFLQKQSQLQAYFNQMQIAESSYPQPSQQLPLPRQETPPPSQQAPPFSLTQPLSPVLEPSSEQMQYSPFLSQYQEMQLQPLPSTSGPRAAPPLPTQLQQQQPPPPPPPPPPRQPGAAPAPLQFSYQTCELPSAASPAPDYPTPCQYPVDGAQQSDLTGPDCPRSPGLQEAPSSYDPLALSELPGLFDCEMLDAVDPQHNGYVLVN
# Sequence of Serine/threonine-protein kinase pim-2 (Homo sapiens) (Q9P1W9 whole entry, looked up): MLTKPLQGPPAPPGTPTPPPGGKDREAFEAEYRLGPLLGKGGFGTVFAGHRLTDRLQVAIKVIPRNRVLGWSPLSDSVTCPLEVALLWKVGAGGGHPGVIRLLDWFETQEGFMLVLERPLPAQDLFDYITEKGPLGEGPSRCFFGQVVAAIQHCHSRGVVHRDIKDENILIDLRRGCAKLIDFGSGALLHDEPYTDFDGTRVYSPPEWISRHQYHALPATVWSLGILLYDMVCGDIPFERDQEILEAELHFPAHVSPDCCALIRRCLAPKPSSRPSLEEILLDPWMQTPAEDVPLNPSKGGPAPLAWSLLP
# Sequence of Serine/threonine-protein kinase MARK2 (Homo sapiens) (Q7KZI7 whole entry, the tested form may be a part): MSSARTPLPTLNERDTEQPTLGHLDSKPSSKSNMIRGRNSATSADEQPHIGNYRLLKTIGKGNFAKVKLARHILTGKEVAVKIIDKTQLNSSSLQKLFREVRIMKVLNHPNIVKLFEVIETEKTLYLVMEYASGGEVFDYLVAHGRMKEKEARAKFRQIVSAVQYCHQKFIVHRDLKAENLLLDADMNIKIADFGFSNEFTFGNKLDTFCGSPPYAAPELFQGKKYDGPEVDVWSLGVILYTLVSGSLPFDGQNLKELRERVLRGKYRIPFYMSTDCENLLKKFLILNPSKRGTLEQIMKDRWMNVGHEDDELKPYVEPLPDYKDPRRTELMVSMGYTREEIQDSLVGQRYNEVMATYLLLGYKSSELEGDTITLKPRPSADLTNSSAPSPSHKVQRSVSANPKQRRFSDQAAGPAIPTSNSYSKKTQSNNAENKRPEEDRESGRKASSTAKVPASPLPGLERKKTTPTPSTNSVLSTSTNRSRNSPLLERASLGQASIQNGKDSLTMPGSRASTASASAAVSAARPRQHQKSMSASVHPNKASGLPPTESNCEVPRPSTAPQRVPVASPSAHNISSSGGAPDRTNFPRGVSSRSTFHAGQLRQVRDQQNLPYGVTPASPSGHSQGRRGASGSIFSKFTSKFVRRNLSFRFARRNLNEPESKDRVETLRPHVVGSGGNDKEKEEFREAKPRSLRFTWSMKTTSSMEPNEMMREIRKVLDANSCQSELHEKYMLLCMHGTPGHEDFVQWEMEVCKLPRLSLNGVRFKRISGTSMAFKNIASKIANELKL
# Sequence of Serine/threonine-protein kinase pim-1 (Homo sapiens) (P11309 whole entry, looked up): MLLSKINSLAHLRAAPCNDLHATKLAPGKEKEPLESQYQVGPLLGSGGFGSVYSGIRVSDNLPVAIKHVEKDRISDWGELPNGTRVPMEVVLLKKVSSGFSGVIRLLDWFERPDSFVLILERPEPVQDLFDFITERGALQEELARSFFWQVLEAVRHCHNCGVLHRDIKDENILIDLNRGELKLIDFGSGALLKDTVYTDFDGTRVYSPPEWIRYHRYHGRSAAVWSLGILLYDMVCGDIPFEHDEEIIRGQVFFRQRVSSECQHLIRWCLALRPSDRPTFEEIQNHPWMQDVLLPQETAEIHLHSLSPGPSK
Compound,inhibition [1],inhibition [2],inhibition [3],inhibition [4],inhibition [5],inhibition [6],inhibition [7],inhibition [8],inhibition [9],inhibition [10],inhibition [11],inhibition [12],inhibition [13],inhibition [14],inhibition [15],inhibition [16],inhibition [17],inhibition [18],inhibition [19],inhibition [20]
COc1cc(Nc2ncc(-c3ccccc3)o2)cc(OC)c1OC,15.6%,0.63%,-0.67%,3.23%,20.9%,-2.9%,-2.15%,0.68%,2.12%,0.06%,1.06%,0.31%,1.87%,-0.54%,0.01%,0.98%,27.4%,3.12%,30.6%,2.26%
O=C1Nc2ccc(I)cc2C1=Cc1cc(Br)c(O)c(Br)c1,2.16%,-2.03%,-1.55%,-0.98%,3.92%,4.05%,4.75%,2.05%,11.4%,0.13%,18.2%,1.85%,17.7%,1.19%,1.78%,8.91%,9.38%,4.92%,9.04%,3.66%
CN1CCN(CCCNc2nc3ccc(Oc4ccc(NC(=O)Nc5cc(C(F)(F)F)ccc5F)cc4)cc3[nH]2)CC1,2.75%,1.07%,-1.18%,-0.01%,0.68%,2.23%,-0.8%,0.7%,0.87%,-1.87%,-1.74%,1.11%,-0.28%,-0.1%,-1.41%,0.75%,3.99%,-2.3%,0.76%,1.88%
NC(=O)c1cc(-c2ccncc2)cc(-c2ccccc2)c1N,4.3%,0.12%,-1.32%,5.69%,4.23%,5.49%,5.48%,1.39%,1.24%,-0.25%,0.75%,-4.72%,-1.81%,1.31%,2.24%,5.39%,24%,7.44%,14.2%,3.5%
O=C1NC(=O)C(c2cccc(Cl)c2)=C1Nc1ccc(Cl)c(C(=O)O)c1,0.4%,0.25%,1.42%,3.55%,5.32%,4.58%,5.29%,-0.66%,-0.28%,-0.18%,-0.53%,0.54%,0.43%,1.73%,2.67%,4.05%,5.1%,10.7%,4.62%,2.24%
Clc1ccc(CNc2nccc(-c3cnn4ncccc34)n2)cc1,2.93%,0.92%,1.97%,-0.23%,5.35%,2.58%,2.28%,1.63%,3.93%,-0.52%,2.14%,1.78%,6.13%,0.35%,0.03%,0.93%,1.65%,4.14%,0.45%,0.1%
